Test: E. coli DRC41 culture turbidity changes, primary screen, E. coli filamentation inducer project, strain DRC41, OD650, 48 h (AID 1152);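 note: E. coli MC1000 strain DRC41 lacking acrAB efflux pump and sulA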
Conditions: E. coli DRC41 (acrAB sulA), higher = more signal, called active from +8 up or from −8 down

z-score, inactive:
COCCOC(=O)N1C(=O)[C@@]2(c3cc(C#Cc4ccc(OC)cc4)ccc31)[C@H](C(=O)N1CCCCCCC1)[C@H]1C(=O)O[C@H](c3ccccc3)[C@H](c3ccccc3)N1[C@@H]2c1ccc(O)cc1 0.785
COc1cc2c(cc1OC)CN(C(=O)[C@H]1[C@@H]3C(=O)O[C@@H](c4ccccc4)[C@@H](c4ccccc4)N3[C@@H](c3ccc(OCCO)cc3)[C@]13C(=O)Nc1ccc(C#CC4(O)CCCCCC4)cc13)CC2 1.9
CCCC[C@@H]1C[C@H]1[C@@H](NC(=O)c1cccnc1)c1ccc(-c2ccccc2)cc1 -2.22
CON(C)C(=O)C=C1C[C@@H](c2cccc(Cl)c2)O[C@@H](c2cccc(Cl)c2)O1 -0.511
COCCCNC(=O)[C@]1(CCC(=O)OC(C)(C)C)N=C(c2ccc(OCCCO)cc2)O[C@@H]1c1ccccc1 0.134
C=CCOC(=O)[C@H]1[C@@H]2C(=O)O[C@@H](c3ccccc3)[C@@H](c3ccccc3)N2[C@@H](c2ccc(OCCOC(=O)[C@H]3C[C@H]4C(=O)N[C@@H](Cc5ccccc5)C(=O)N4[C@H]3c3ccc(O)cc3)cc2)[C@]12C(=O)Nc1ccc(I)cc12 -0.783
CC(C)(C)N1CC=CC23O[C@@H]4C=CCOC(=O)[C@@H]4[C@H]2C(=O)N(CCCO)[C@@H]3C1=O (stereo partly drawn) 0.799
NCCCCCCNC(=O)[C@@H]1C[C@@H]2C(=O)N3CCC[C@H]3C(=O)N2[C@@H]1c1ccc(O)cc1 -1.12
